# Assay results as given in PubChem BioAssay (NCI).
# Values joined by “and” are separate entries in the source; they are usually repeats but may differ in a detail not shown here. Identical values can stand only once. Compounds without any hit were thinned out: in the full panel of roughly 83,000, 20% have a hit.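 48-hour exposure, single concentration, 96-well plates; percent growth endpoint where 0 means no net growth. Active: below 10.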 Active and inactive are the calls of the source.
# System: T-47D breast
# Assay: NCI-60 one-dose screen, 48 h (100 = growth as untreated, 0 = no growth, -100 = all killed)
# Settings: 10 µM unless noted
row,Compound,growth
1,O=C(CSc1nnc(-c2ccc(-c3nc4ccccc4[nH]3)cc2)o1)Nc1ccc(Br)cc1,32.8% (inactive)
2,COc1ccc2c(c1)N=c1c-2cc2c(O)[nH]c(=S)n2c1=O,46.4% (inactive)
3,CN(C(=O)CN1C(=O)/C(=C/c2ccco2)SC1=S)C1CCS(=O)(=O)C1 (stereo not drawn),75.7% (inactive)
4,CCOc1ccc2[nH]c(=O)c(C(c3nnnn3CC3CCCO3)N3CCN(Cc4ccccc4)CC3)cc2c1 (stereo not drawn),106% (inactive)
5,N#CC1=C(c2cccs2)Nc2c(c(-c3ccccc3)nn2-c2ccccc2)C12C(=O)Nc1ccc(Cl)cc12 (stereo not drawn),11% (inactive)
6,COc1ccc(-c2nc3ccccc3n2CC(=O)N=Nc2c(O)[nH]c3ccc(OC)cc23)cc1,-72.5% (active)
7,O=C(NC(=S)N1CCN(c2ncnc3c2cnn3-c2ccccc2)CC1)c1ccc(Br)cc1,73.1% (inactive)
8,COc1c(B(O)O)cc(F)cc1-c1nc2ccc3[nH]ncc3c2c2c1COCC2,62.6% (inactive)
9,CC1=C(C(=O)Nc2ccccc2)C(c2cccc(Cl)c2Cl)n2c(nc3ccccc32)N1 (stereo not drawn),67.4% (inactive)
10,CC(Nc1ncnc2ccc(-c3ccc4oc(N)nc4c3)cc12)c1ccccc1 (stereo not drawn),-74.3% (active)
11,CNc1nc2ccccc2n2c(-c3ccc(O)c(O)c3)cnc12,42.2% (inactive)
12,COc1cc(/C=C/C(=O)c2cnn(-c3cc(=O)[nH]c4ccc(Br)cc34)c2C)cc(OC)c1OC,-47.3% (active)
13,COc1ccc(/C=C/C(=O)c2ccc(OC)c(S(N)(=O)=O)c2)c(C(F)(F)F)c1,29.3% (inactive)
14,COc1ccc(S(=O)(=O)Nc2ccc(-c3ccc4c(c3)NC(=O)/C4=C\c3ccc[nH]3)cc2)cc1OC,-21% (active)
15,COC(=O)c1ccc(-c2c(-c3ccccc3)c(F)c3oc(C(=O)OC)c(N)c3c2-c2ccccc2)cc1,64.5% (inactive)
16,O=C(COc1ccc(/C=C2/C(=O)Nc3ccc(Cl)cc32)cc1)Nc1ccc(Br)cc1,-22% (active)
17,O=C(CSc1nc2ccccc2c(=O)[nH]1)NNC(=O)c1ccccc1Cl,92.4% (inactive)
18,COc1ccc2[nH]cc(-c3cc4nc(-c5cn(C)c6ncccc56)cc(N)n4n3)c2c1,33.3% (inactive)
19,COc1cc2cc(C(=O)N3C[C@@H](CCl)c4c3cc(OC(=O)N(CCC(=O)N3CCN(C)CC3)C3CCCCC3)c3ccccc43)[nH]c2c(OC)c1OC,-43.1% (active)

row,Compound,growth
1,CC[C@]12C=CCN3CC[C@@]4(c5ccc(OC)cc5N(C)[C@H]4[C@@](O)(C(=O)OC)[C@@H]1OC(=O)CCCC[P+](c1ccc(F)cc1)(c1ccc(F)cc1)c1ccc(F)cc1)[C@@H]32,12.8% (inactive)
2,O=C(Nc1nc2ccc([N+](=O)[O-])cc2s1)Nc1ccccc1F,-5.6% (active)
3,O=C1C=CC(=CC=C2N(Cc3ccc4ccccc4c3)c3ccccc3N2Cc2ccc3ccccc3c2)C=C1,5.78% (active) and 27.5% (inactive)
4,O=c1[nH]c2ccccc2cc1COc1ccc(Nc2nccc(-c3ccc(Cl)cc3)n2)cc1,92.2% (inactive)
5,CC1=C(C(=O)Nc2ccccc2)C(c2ccc3ccccc3c2)n2c(nc3ccccc32)N1 (stereo not drawn),91.8% (inactive)
6,O=C1CC(c2ccc(I)cc2)OC2C=Cc3ccccc3C12 (stereo not drawn),87.8% (inactive)
7,COc1ccc(C(=O)/C=C/c2ccc3c(c2)OCCO3)cc1S(N)(=O)=O,53% (inactive)
8,O=C(Cn1c(-c2ccccc2)nc2ccccc21)N=Nc1c(O)[nH]c2ccc(Br)cc12,-59.4% (active)
9,Cn1cc(-c2cc3nc(-c4cn(C)c5ncc(Br)cc45)cc(N)n3n2)c2cc(F)ccc21,2.75% (active)
10,O=C1Nc2ccccc2/C1=C/C(=O)c1cc2ccccc2oc1=O,83.2% (inactive)
11,CCC(=O)c1c2c(c3ccc4c5ccccc5ccc4n13)C(=O)c1ccccc1C2=O,87.2% (inactive)
12,COc1ccc(C(=O)NNC(=O)CSc2nc3sc4c(c3c(=O)n2-c2ccc(Cl)cc2)CCCC4)cc1,72.5% (inactive)
13,Cc1nc2sccn2c1-c1nnc(SCC(C)C)o1,59.4% (inactive)
14,COc1ccc([C@H]2C(C(=O)c3ccc(Cl)cc3)C3(N[C@@H]2c2ccccc2)C(=O)Nc2ccccc23)cc1 (stereo partly drawn),16.8% (inactive)
15,CN(C)CCCNC(=S)Nc1ccc(/C=C/c2ccc(Cl)cc2)cc1,-48.7% (active)
16,COc1ccc2[nH]c(=O)c(CSc3ccccc3Nc3nccc(-c4ccc(Cl)cc4)n3)cc2c1,38% (inactive)
17,CCN(C(=O)CN1C(=O)/C(=C/c2ccco2)SC1=S)C1CCS(=O)(=O)C1 (stereo not drawn),78.1% (inactive)
18,CC[C@@]12CC(C(=O)OC)=C3Nc4cc5c(cc4[C@@]34CCN(C[C@H]3O[C@H]31)[C@@H]24)[C@@H]1[C@H](O5)[C@@H](O)[C@@]2(CC)CC(C(=O)OC)=C3Nc4cc(O)ccc4[C@@]34CCN1[C@@H]24,-37.5% (active)
19,CN(C)CCCc1ccc(Nc2cnn(C)c(=O)c2Cl)cc1,98.2% (inactive)
